Laboratory results published in PubChem BioAssay AID624330 (Southern Research Specialized Biocontainment Screening …, 2012).
Among all 340,000 compounds or so, about 2,100 (0.62%) were called active.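 Rule for the calls: active = first-screen hits whose inhibition reached a set limit at any dose in the follow-up dose series; inconclusive = inhibition above the set first-screen limit but never retested; inactive = the rest.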 These entries were drawn from the full list. Potency and affinity values are given separately.

Target: Rac GTPase-activating protein 1 (Homo sapiens) (UniProt Q9H0H5)
Sequence (Q9H0H5 whole entry, looked up): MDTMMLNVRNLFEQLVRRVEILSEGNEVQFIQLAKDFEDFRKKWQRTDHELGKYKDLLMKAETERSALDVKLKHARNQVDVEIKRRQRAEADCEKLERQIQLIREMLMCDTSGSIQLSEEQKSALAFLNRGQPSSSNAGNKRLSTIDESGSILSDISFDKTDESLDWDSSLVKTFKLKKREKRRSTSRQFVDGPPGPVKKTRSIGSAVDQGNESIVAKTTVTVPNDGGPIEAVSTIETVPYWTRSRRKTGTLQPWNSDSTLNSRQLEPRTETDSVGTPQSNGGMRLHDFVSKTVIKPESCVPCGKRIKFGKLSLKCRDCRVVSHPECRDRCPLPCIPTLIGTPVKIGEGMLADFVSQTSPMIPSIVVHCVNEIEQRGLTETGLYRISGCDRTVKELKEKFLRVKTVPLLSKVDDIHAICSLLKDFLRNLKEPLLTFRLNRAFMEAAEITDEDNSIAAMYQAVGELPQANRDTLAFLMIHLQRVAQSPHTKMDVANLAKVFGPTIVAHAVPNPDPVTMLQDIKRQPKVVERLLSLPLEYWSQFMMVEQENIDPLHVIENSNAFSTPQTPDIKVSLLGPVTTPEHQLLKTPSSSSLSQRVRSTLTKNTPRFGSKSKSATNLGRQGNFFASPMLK
Test: blockers of MgcRacGAP-driven Rac1 GTP hydrolysis – biochemical, ADP Hunter fluorescence, primary and confirmatory, confirmation (AID 624330);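 note: fluorescence reports GDP produced by GAP-driven GTP hydrolysis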
Conditions: MgcRacGAP-stimulated Rac1 GTP hydrolysis, at 30 µM, active compounds read high, GST-tagged Rac1 F28L mutant substrate

inhibition, inactive:
O=C(NC1CC1)c1ccc(CN(c2ccccc2)S(=O)(=O)c2ccccc2)cc1 5.44%, O=C(Nc1cccc(-c2ccc(N3CCOCC3)nn2)c1)c1ccc(Cl)cc1 3.67%, CCc1c(C)nc(SCC(=O)N2CCN(c3ccccc3)CC2)[nH]c1=O 13%, O=[N+]([O-])c1cc(Cc2ccccc2)cc(C=Nc2ccc(N3CCOCC3)cc2)c1O 27.8%, Cc1ccc(N=Cc2cc(Cc3ccccc3Cl)cc([N+](=O)[O-])c2O)c(O)c1 20.2%, O=C(COC(=O)c1cnccn1)NCCc1ccc(Cl)cc1 8.82%, CCOc1ccc(C(=O)NNC(=O)C2CC(=O)N(c3ccc(C)cc3)C2)cc1 (stereo not drawn) 5.17%, Oc1ccc(/C=N/Nc2ccnc3cc(Cl)ccc23)c(O)c1 17.9%, Oc1ccccc1/C=N/Nc1nccnc1Cl 5.4%, Fc1ccc(/C=N/Nc2nccnc2Cl)cc1 15.7%, Clc1nccnc1N/N=C/c1ccc(Br)cc1 13.4%, O=C(O)c1ccc(/C=N/Nc2ncc(Cl)cc2Cl)cc1 2.45%, Clc1cnc(N/N=C/c2ccncc2)c(Cl)c1 3.41%, CCC(NC(=O)c1ccccc1NC(=O)C(C)(C)C)C(=O)N1CCCC1 (stereo not drawn) 7.5%, CCN(C(=O)CSc1nc2cc(S(=O)(=O)N(CC)CC)ccc2n1CC)C1CCS(=O)(=O)C1 (stereo not drawn) 0.8%, COCCN(C(=O)c1cccc(-n2cnnn2)c1)c1c(N)n(CC(C)C)c(=O)[nH]c1=O 5.99%, CCc1cc(C(=O)N2CCN(S(=O)(=O)c3ccc(Cl)cc3)CC2)sc1C 1.55%, O=C(c1cc(S(=O)(=O)N2CCCCC2)ccc1N1CCOCC1)N1CCN(Cc2ccccc2)CC1 7.61%, NC(=S)NNC(=O)[C@@H]1CCCC[C@@H]1C(=O)O 11.2%, C=CCOc1cccc(/C=N/NC(=O)CN2CCCCC2)c1 8.26%, O=C(C[C@H]1C/C=C\C[C@@H](Cc2ccc(F)cc2)C(=O)OC[C@H]2CCCN2C1=O)N[C@@H](CO)Cc1ccccc1 4.35%, CC(NC(=O)c1cccc(C(F)(F)F)c1)C1CCCO1 (stereo not drawn) 6.29%, O=c1cc(-c2ccc(O)cc2)oc2c([C@@H]3O[C@H](CO)[C@@H](O)[C@H](O)[C@H]3O)c(O)c([C@@H]3O[C@H](CO)[C@@H](O)[C@H](O)[C@H]3O)c(O)c12 5.95%, CC1OC(OCC2OC(Oc3c(-c4ccc(O)cc4)oc4cc(O)cc(O)c4c3=O)C(O)C(O)C2O)C(O)C(O)C1O (stereo not drawn) 7.46%, O=c1cc(-c2ccc(O)cc2)oc2cc(O)c(C3OC(CO)C(O)C(O)C3O)c(O)c12 (stereo not drawn) 12.2%, O=c1c2cc(O)c(O)cc2oc2cc(O)c(C3OC(CO)C(O)C(O)C3O)c(O)c12 (stereo not drawn) 23.9%, O=c1cc(-c2ccc(O)cc2)oc2cc(O)c([C@@H]3O[C@H](CO)[C@@H](O)[C@H](O)[C@H]3O)c(O)c12 4.21%, COc1ccc(-c2cc(=O)c3c(O)cc(OC4OC(COC5OC(C)C(O)C(O)C5O)C(O)C(O)C4O)cc3o2)cc1O (stereo not drawn) 4.67%, CCn1ncc([N+](=O)[O-])c1C(=O)Nc1c(C)nn(Cc2ccc(F)cc2)c1C -5.73%, CN(C)S(=O)(=O)N1CCN(Cc2ccccc2)CC1 -9.47%, COc1cccc(C(=O)NC2(C(F)(F)F)N=C3SCCN3C2=O)c1 (stereo not drawn) 8.58%, COc1ccc(C(=O)N/N=C(/C)c2cccc(NC(=O)c3ccccc3F)c2)cc1 6.03%, Cc1nc2ccccc2c(=O)n1NC(=O)Cc1ccc(Br)cc1 1.21%, C=CCc1c(C)nc(-c2ccccc2)nc1N/N=C/c1ccccc1 9.45%, C=CCc1c(C)nc(-c2ccccc2)nc1Nc1ccccc1O -2.42%, COc1ccc(NC(=O)CN2C(=O)C(C)Oc3ccccc32)c(OC)c1 (stereo not drawn) 9.91%, CC(C)(C)C(=O)NCc1ccc(C(=O)CSc2nnc3n2CCCCC3)s1 9.14%, CCOc1ccc(C(CC(=O)O)NC(=O)c2ccco2)cc1OC (stereo not drawn) 5.75%, Cc1cc(N/N=C/c2ccc(O)cc2O)nc(-c2ccccc2O)n1 9.61%, Oc1ccc(/C=N/Nc2cccc3cccnc23)c(O)c1 0.03%, COc1cccc(/C=N/Nc2cc(Cl)nc(C)n2)c1O -19.7%, Oc1ccc(/C=N/Nc2ccc3ccccc3c2)c(O)c1 9.51%, Cc1cc(N/N=C/c2ccc(O)cc2O)c2ccccc2n1 -8.64%, Oc1cccc(C=NNc2ccccn2)c1 2.05%, Cc1ccc(-c2c(C(=O)NC(C)C)oc(=O)c3ccccc23)cc1 5.65%, CCCCSc1ncnc2c1ncn2C1CCCCO1 (stereo not drawn) 0.67%, CC12CCC(C(=O)Nc3cc(Cl)ccc3Cl)(C(Br)C1=O)C2(C)C (stereo not drawn) 8%, CC(=O)/C(=C/N(C)C)Sc1ccc(C)cc1 -4.58%, COC(=O)[C@@]12CCCN1[C@H](c1ccc(-c3ccccc3)cc1)[C@@H]1C(=O)N(C)C(=O)[C@@H]12 10.8%, O=C(COC(=O)CCS(=O)(=O)c1ccc(Cl)cc1)Nc1ncc(Cl)cc1Cl -0.72%, CC(C)(C)c1ccc(/C=C2\SC(=O)N=C2N)cc1 2.11%, NC1=NC(=O)S/C1=C\c1ccc(F)cc1 -6.63%, CCOc1ccc(N2C(=O)S/C(=C\c3ccc(O)c(OCC)c3)C2=O)cc1 9.4%, NC1=NC(=O)/C(=C\c2ccc(O)c([N+](=O)[O-])c2)S1 2.32%, CCN=C1S/C(=C\c2cc(OCC)c(O)cc2Br)C(=O)N1CC 14.2%, C=CCOc1ccc(/C=C2\SC(N)=NC2=O)cc1OC 7.81%, CCN=C1S/C(=C\c2ccc(OCC)c(OC)c2)C(=O)N1CC 2.65%, COc1ccc(/C=C2\SC(=O)N=C2N)cc1OC -3.06%
